Experimental data taken from PubChem BioAssay (Tox21).
Results filed as inconclusive are left out. Unmarked numbers belong to inactive results. Calls of active or inactive are those of the source. The call rests on the fitted dose curve.
On the % scale 0 is the no-effect control and ±100 the full control effect; potency means the concentration at half of the fitted maximal effect.

What follows are compounds tested against Thyrotropin receptor (Homo sapiens) (UniProt P16473) (assay: qHTS assay to identify small molecule agonists of the thyroid stimulating hormone receptor (TSHR) signaling pathway (AID 1224843; further: nearly all actives have a fitted effect of over 45% in size)). Settings: TSHR-HEK293 cells, cAMP HTRF, agonist mode, 30 min; series mostly up to 92.4 µM; activation: at the top concentration.
Chain of Thyrotropin receptor (Homo sapiens) (P16473 whole entry, looked up): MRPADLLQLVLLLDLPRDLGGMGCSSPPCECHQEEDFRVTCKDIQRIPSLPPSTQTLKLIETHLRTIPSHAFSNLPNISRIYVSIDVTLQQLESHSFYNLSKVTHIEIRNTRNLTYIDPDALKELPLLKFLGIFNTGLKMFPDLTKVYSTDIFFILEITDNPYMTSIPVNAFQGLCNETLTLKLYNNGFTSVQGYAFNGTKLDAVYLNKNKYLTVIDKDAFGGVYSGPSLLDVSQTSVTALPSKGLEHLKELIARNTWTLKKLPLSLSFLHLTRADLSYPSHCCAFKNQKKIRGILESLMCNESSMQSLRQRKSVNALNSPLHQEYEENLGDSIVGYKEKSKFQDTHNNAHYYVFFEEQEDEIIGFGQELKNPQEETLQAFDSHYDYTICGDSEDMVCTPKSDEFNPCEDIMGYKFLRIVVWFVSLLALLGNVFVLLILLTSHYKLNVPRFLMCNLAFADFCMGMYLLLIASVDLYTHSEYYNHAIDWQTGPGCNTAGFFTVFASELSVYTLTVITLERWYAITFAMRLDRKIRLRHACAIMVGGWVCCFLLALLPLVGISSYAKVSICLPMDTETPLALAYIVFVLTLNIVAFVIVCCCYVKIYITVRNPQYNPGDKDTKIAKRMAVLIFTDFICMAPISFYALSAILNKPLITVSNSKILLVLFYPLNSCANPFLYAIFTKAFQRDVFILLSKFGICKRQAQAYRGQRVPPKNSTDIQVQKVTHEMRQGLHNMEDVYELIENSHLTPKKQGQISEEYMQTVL
Method in brief: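 A cell-based cAMP HTRF format was run in TSHR-transfected HEK293 cells, 800 per well. Treatment: 30 min, room temperature. Detection: 1 h with labelled cAMP and anti-cAMP cryptate. Concentration-response over 15 points, three replicates.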
`CC#C[C@]1(O)CC[C@H]2[C@@H]3C[C@H](C)C4=CC(=O)CC[C@]4(C)[C@H]3CC[C@@]21C` was tested, and the “activation” value was 2.5% [at 42.5 µM]. `CN` was tested, and the “activation” value was -10.2%. In the case of `BrCCCBr`, the “activation” value is reported as 10.7%. With `CN1C2CCC(C)(C)C1CC(OC(=O)C(O)(c1cccs1)c1cccs1)C2` (centres undefined) the “activation” value was 0.694% [at 42.5 µM]. `C[C@]12CC[C@H]3[C@@H](CCC4=CC(=O)CC[C@@H]43)[C@@H]1CC[C@@H]2OC(=O)CCc1ccco1` was tested, and the “activation” value was 1.58% [at 42.5 µM]. With `CNC(=O)CSP(=O)(OC)OC` the “activation” value was 1.01%. With `CN1C(=O)[C@@H](NC(=O)c2cc3ccccc3[nH]2)N=C(c2ccccc2)c2ccccc21` the “activation” value was -1.06% [at 42.5 µM]. With `ClSC(Cl)(Cl)Cl` the “activation” value was -0.392%. With `CC(Cl)CCl` (centres undefined) the “activation” value was 2.67%. With `Cc1ccn2nc(S(=O)(=O)Nc3c(F)cccc3F)nc2n1` the “activation” value was -2.62%. For `C[C@H]1[C@H](c2ccc(Cl)cc2)SC(=O)N1C(=O)NC1CCCCC1`, the “activation” value was -1.76%. With `CC(C)=CCN1CC[C@@]2(C)c3cc(O)ccc3C[C@@H]1[C@@H]2C` the “activation” value was 3.46%. With `O=C(Nc1ccc(F)cc1F)c1cccnc1Oc1cccc(C(F)(F)F)c1` the Potency was 37.8 µM (active). In the case of `O=C(N[C@@H]1N=C(c2ccccc2F)c2cccc3c2N(CC3)C1=O)c1cc2ccccc2[nH]1`, the “activation” value is reported as -9.1% [at 42.5 µM]. For `Nc1ccccc1-c1ccccc1`, the “activation” value was -11.4%. For `C[C@]12C/C(=C/O)C(=O)C[C@@H]1CC[C@@H]1[C@@H]2CC[C@@]2(C)[C@H]1CC[C@]2(C)O`, the Potency was “inactive”. With `Nc1nc(N)c(N)c(N)n1` the “activation” value was 4.71%. For `c1ccc2c(c1)cc1ccc3cccc4ccc2c1c34`, the “activation” value was -15.3%. `O=[N+]([O-])c1ccc(Cl)c(Cl)c1Cl` was tested, and the “activation” value was -3.86%.
